Test results published in the supplement of paper PMC10849652.
Of roughly 8,800 targets only a part is listed; those with a hit were picked by preference. About 0.5% of all pairs of compound and target were hits. Unmarked numbers belong to inactive results.

UniProt Q53H54, sequence (Q53H54 whole entry, looked up): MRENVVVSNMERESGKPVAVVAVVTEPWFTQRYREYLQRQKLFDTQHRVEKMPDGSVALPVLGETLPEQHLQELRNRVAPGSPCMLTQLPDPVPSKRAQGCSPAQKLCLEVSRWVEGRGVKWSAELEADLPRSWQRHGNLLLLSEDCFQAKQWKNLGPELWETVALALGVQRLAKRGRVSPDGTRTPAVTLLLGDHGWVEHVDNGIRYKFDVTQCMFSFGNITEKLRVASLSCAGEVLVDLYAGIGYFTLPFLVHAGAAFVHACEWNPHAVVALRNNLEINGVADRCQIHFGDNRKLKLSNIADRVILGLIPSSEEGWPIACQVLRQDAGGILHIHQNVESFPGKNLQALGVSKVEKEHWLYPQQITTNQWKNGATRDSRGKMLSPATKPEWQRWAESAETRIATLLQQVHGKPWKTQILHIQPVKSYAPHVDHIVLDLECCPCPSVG
UniProt O95857, sequence (O95857 whole entry, looked up): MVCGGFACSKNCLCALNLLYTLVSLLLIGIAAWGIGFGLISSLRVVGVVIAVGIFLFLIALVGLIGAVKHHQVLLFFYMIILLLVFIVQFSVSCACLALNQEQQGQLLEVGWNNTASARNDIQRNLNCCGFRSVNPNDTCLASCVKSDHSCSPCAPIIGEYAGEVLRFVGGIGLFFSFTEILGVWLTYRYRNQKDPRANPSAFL
UniProt P33981, sequence (P33981 whole entry, looked up): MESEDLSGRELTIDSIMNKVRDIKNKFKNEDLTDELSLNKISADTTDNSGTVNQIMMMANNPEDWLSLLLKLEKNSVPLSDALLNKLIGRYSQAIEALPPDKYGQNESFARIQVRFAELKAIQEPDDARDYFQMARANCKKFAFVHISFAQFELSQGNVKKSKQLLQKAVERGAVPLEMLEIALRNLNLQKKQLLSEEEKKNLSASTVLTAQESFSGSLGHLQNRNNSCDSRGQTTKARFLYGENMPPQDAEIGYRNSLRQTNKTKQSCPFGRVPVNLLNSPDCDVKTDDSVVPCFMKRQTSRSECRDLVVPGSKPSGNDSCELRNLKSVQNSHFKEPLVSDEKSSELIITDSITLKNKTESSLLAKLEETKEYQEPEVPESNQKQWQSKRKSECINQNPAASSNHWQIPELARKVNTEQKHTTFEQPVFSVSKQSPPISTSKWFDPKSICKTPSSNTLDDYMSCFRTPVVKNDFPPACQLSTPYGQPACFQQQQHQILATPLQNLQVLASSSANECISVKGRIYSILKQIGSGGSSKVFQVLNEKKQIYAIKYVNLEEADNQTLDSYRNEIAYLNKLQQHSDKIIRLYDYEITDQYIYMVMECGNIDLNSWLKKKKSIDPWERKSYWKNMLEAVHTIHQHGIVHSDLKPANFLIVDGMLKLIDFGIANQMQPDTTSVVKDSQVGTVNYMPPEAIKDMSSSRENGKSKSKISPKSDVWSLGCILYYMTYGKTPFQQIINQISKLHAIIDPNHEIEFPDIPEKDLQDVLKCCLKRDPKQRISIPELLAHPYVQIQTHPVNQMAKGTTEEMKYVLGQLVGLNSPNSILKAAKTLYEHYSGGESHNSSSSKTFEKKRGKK
UniProt Q96CW5, sequence (Q96CW5 whole entry, looked up): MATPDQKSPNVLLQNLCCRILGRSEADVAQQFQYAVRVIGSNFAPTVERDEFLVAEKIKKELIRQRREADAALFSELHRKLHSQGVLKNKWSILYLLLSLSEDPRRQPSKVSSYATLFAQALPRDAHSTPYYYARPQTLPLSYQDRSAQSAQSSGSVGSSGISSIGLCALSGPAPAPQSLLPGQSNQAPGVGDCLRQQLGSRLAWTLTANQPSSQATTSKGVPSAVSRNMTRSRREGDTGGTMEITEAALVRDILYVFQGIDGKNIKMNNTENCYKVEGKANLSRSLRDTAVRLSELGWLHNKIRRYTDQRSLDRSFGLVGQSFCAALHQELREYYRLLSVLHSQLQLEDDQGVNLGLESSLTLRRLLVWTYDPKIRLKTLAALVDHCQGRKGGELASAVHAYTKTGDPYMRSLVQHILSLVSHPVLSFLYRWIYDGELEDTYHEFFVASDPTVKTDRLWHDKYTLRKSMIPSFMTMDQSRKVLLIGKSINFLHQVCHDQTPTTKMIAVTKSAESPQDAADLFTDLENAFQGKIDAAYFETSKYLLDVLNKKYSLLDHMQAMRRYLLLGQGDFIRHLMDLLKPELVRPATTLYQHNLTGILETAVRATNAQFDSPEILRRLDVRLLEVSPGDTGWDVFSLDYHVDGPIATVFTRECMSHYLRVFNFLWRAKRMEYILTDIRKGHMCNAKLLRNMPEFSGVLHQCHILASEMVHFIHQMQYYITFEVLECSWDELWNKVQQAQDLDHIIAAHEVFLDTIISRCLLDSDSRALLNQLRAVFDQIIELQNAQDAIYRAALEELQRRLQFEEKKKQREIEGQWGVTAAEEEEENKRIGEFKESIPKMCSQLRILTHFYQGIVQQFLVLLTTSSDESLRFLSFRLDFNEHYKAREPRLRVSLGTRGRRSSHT
UniProt Q8NBN3, sequence (Q8NBN3 whole entry, looked up): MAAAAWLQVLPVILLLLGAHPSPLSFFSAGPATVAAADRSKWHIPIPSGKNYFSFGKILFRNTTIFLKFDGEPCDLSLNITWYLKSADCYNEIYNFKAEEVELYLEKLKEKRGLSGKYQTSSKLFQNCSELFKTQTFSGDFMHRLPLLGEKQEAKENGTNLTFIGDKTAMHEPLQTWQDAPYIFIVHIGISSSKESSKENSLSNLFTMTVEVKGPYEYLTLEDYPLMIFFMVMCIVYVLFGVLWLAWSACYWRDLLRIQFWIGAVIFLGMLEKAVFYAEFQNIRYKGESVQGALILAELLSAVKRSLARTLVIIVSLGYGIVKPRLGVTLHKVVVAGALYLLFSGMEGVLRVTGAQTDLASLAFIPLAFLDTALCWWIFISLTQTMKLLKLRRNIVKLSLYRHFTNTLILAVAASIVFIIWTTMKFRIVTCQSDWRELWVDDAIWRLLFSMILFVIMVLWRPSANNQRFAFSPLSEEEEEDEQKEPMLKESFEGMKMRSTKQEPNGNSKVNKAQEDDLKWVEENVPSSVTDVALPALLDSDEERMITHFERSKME
UniProt O43615, sequence (O43615 whole entry, looked up): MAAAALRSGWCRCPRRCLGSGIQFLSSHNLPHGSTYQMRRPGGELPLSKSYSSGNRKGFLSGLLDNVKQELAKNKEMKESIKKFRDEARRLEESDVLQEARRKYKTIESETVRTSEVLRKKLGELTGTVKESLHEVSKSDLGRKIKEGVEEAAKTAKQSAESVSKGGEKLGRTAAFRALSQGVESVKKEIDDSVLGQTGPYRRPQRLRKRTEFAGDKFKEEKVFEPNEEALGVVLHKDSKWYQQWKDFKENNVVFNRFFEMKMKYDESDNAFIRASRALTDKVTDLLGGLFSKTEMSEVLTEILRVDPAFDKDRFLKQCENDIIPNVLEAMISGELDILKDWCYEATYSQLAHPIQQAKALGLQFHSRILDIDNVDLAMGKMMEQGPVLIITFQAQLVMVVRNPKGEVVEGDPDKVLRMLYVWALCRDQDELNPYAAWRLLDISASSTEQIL
UniProt Q14139, sequence (Q14139 whole entry, looked up): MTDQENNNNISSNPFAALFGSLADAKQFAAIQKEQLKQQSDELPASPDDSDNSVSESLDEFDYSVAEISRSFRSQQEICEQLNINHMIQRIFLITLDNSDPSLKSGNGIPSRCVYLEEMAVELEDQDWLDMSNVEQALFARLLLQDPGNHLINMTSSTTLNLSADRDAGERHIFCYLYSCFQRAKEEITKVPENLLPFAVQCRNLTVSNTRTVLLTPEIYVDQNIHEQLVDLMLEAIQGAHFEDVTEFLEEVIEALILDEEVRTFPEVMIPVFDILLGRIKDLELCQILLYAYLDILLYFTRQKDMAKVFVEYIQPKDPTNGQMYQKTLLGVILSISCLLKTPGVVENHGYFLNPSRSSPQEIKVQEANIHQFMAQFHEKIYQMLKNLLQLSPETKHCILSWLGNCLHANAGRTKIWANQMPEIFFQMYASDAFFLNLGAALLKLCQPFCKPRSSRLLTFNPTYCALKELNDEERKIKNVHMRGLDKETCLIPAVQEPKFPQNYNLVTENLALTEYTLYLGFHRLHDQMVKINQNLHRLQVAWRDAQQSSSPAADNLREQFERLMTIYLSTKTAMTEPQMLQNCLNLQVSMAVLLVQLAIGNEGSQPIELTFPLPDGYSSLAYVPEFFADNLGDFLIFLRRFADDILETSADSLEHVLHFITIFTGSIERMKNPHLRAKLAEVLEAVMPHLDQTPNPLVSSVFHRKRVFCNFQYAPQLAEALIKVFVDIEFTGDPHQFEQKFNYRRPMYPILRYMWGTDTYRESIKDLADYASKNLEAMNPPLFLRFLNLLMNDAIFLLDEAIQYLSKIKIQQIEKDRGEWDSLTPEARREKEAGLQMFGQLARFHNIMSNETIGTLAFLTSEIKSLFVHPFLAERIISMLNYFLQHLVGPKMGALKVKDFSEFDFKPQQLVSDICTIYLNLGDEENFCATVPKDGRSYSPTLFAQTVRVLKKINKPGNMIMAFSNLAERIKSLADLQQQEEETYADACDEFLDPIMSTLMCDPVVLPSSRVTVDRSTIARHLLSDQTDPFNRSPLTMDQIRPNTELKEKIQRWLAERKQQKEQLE
UniProt P42167, sequence (P42167 whole entry, looked up): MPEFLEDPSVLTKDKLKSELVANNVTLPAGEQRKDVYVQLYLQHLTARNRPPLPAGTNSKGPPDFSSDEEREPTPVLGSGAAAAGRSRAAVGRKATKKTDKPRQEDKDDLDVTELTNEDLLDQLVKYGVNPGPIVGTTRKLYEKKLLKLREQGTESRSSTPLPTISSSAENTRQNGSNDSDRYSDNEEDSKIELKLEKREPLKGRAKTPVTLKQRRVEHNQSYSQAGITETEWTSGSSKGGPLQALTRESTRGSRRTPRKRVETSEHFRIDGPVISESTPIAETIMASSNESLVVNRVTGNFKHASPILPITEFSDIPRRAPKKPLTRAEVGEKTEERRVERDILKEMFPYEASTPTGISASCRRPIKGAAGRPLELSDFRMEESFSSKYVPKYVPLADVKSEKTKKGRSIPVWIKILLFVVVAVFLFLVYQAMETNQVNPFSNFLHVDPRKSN

Each target was assayed with Cc1sc2c(c1C)C(c1ccc(Cl)cc1)=N[C@@H](CC(=O)OC(C)(C)C)c1nnc(C)n1-2 (assay: log2 fold change, soluble protein after heating vs DMSO (PISA); higher = thermal stabilisation; K562 lysate, 10 uM; active = over 0.2 and 3.5 SD of the protein, either way, in both replicates (recomputed)).
Outline: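 Quantification was by TMTpro 16plex LC-MS/MS with equalised channel sums, applied to the supernatant after 21,000xg for 90 min. Samples were crude K562 extract at 1 mg/mL protein in PBS pH 7.4 with 1 mM MgCl2, treated with 10 μM compound for 30 min, heated for 3 min across 48°C-58°C, pooled and brought to 0.5% NP-40 at 4°C. Values are log-two fold changes in thermal stability relative to solvent controls, from duplicates.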
For TSFM (UniProt P43897), the log2 fold change was 0.066. TOX4 (UniProt O94842) gave a log2 fold change of -0.019. Work on TUBGCP3 (UniProt Q96CW5) yielded a log2 fold change of 0.008. Work on TEX30 (UniProt Q5JUR7) yielded a log2 fold change of -0.1. Target UBP1 (UniProt Q9NZI7) has a log2 fold change of 0.009. Work on UBAP2 (UniProt Q5T6F2) yielded a log2 fold change of -0.022. TRIM44 (UniProt Q96DX7) showed a log2 fold change of -0.031. Target TMEM87A (UniProt Q8NBN3) has a log2 fold change of -0.011. TK1 (UniProt P04183) showed a log2 fold change of -0.045. TBK1 (UniProt Q9UHD2) was tested, and the log2 fold change was -0.003. TMPO (UniProt P42167) was tested, and the log2 fold change was 0.042. Work on TTC5 (UniProt Q8N0Z6) yielded a log2 fold change of 0.039. TUBB (UniProt P07437) gave a log2 fold change of 0.014. UBE4A isoform 2 (UniProt Q14139) gave a log2 fold change of 0.043. Work on TGOLN2 isoform 7 (UniProt O43493) yielded a log2 fold change of -0.017. Work on TBL3 (UniProt Q12788) yielded a log2 fold change of -0.014. In the case of TYW3 (UniProt Q6IPR3), the log2 fold change is reported as -0.029. In the case of TBC1D23 (UniProt Q9NUY8), the log2 fold change is reported as 0.016. For TTK (UniProt P33981), the log2 fold change was 0.02. Target TSPAN13 (UniProt O95857) has a log2 fold change of 0.187. TRMT12 (UniProt Q53H54) showed a log2 fold change of -0.061. TIMM44 (UniProt O43615) gave a log2 fold change of -0.035. TRIP12 isoform 2 (UniProt Q14669) gave a log2 fold change of 0.
